Results taken from PubChem BioAssay (Tox21).
Inconclusive results are not listed. Values without a mark were called inactive. Active and inactive are the calls of the source. Calls come from the whole dose curve; as a rule, active = well fitted activation curve with a large enough effect in the repeat runs; inconclusive = weak or mixed curves; inactive = no such curve, though single readings can be large or run the other way.

molecular target: Nuclear receptor subfamily 1 group I member 2 (Homo sapiens) (UniProt O75469); assay: Human pregnane X receptor (PXR) small molecule agonists, qHTS assay (AID 1346982); conditions: PXR-Luc HepG2, CYP3A4 luciferase reporter, 24 h; series mostly up to 92.4 µM; activation: at the top concentration; note: nearly all actives have a fitted effect of over 35% in size
Sequence (O75469 whole entry, looked up): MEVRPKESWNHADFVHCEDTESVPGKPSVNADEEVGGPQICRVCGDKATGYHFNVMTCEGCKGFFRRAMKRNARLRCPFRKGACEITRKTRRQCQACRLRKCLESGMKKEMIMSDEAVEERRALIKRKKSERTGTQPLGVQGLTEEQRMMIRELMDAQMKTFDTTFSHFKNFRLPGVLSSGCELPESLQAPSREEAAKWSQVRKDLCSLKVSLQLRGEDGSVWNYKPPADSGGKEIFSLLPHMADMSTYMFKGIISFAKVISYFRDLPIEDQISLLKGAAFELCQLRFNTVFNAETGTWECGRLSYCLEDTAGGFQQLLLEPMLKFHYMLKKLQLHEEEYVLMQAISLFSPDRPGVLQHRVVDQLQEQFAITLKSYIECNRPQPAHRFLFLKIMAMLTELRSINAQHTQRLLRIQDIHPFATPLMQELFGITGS
Text: National Center for Advancing Translational Sciences [NCATS]
NIH Chemical Genomics Center [NCGC]
U.S. Environmental Protection Agency [EPA]
National Institutes of Environmental Health Sciences [NIEHS]
National Toxicology Program [NTP]
The human pregnane X receptor (hPXR) regulates the expression of several drug metabolizing enzymes and induction of these proteins is a major mechanism for developing drug resistance in cancer. One such key enzyme catalyzing the drug metabolism is cytochrome P450 3A4 (CYP3A4). Changes in CYP3A4 expression affect drug metabolism, thereby reducing the therapeutic efficacy and altering toxicological response to a drug and which finally causes adverse drug interaction. To screen Tox21 libraries for compounds that activate hPXR-mediated CYP3A4 gene expression, PXR-Luc HepG2 cells were used.
PXR-Luc HepG2 cells were dispensed at 2,000 per well in 5uL of assay medium containing 5% charcoal-stripped FBS into white solid bottom 1536-well plates (Corning Life Sciences, Corning, NY) using a Multidrop Combi (Thermo Scientific, Waltham, MA) dispenser. The assay plates were incubated at 37 C and 5% CO2 for 5hr, and then 23nL of compounds dissolved in DMSO and positive control were transferred using a Pintool station (Wako, San Diego, CA). The assay plates were incubated at 37C and 5% CO2 for 24hr. For luciferase read, 4uL of ONE-Glo reagent (Promega Corporation, Madison, WI) was added to each well of the assay plates using Flying Reagent Dispenser (FRD, Aurora Discovery, San Diego, CA) and incubated the assay plates at room temperature for 30min. The luminescence signal was quantified using a ViewLux plate reader (Perkin Elmer, Shelton, CT).
% is set by controls: 0 for no effect and ±100 for the full control effect; potency is the fitted concentration of half-maximal effect.

Compound	activation	Potency
Cc1[nH]c(C)c(Cl)c(=O)c1Cl	-7.31% [at 19 µM]	–
CN(C)c1ccc(C(c2ccccc2)c2ccc(N(C)C)cc2)cc1	–	21.7 µM (active)
CCCCC(CC)COC(=O)COc1ccc(Cl)cc1Cl (stereo not given)	10.4%	–
CCCCCC[C@@H](O)C/C=C\CCCCCCCC(=O)OC	16.7%	–
Cc1ccc(N=Nc2c(O)c(C(=O)O)cc3ccccc23)c(S(=O)(=O)O)c1	16.8% [at 42.5 µM]	–
NC(N)=NCCC[C@H](N)C(=O)O	-5.55% [at 8.39 µM]	–
O=C1CCCCCCCCCCCC(=O)OCCO1	-25.8%	–
COCC(C)OC(C)=O (stereo not given)	5.28%	–
CCCCCCCCCCCCN1CCCCCC1=O	–	21.7 µM (active)
Cc1cccc(C)c1OCC(=O)N[C@@H](Cc1ccccc1)[C@@H](O)C[C@H](Cc1ccccc1)NC(=O)[C@H](C(C)C)N1CCCNC1=O	–	29.8 µM (active)
CNC(=O)CN(CCN(CCN(CC(=O)[O-])CC(=O)NC)CC(=O)[O-])CC(=O)[O-].O.[Gd+3]	-13.1% [at 42.5 µM]	–
O=C(Cl)c1cc(C(=O)Cl)cc(C(=O)Cl)c1	–	54.5 µM (active)
CCOC(=O)COC(=O)c1cc(Oc2ccc(C(F)(F)F)cc2Cl)ccc1[N+](=O)[O-]	–	30.6 µM (active)
CN1Cc2cc(C(=O)N3CCC(C4CCNCC4)CC3)ccc2NC(CC(=O)O)C1=O (stereo not given)	-6.56% [at 42.5 µM]	–
CN1CCC(=C2c3ccccc3Sc3ccccc32)CC1	0.422% [at 42.5 µM]	–
Cc1cc(C(=O)O)ccc1[N+](=O)[O-]	1.59%	–
CCOC(=O)C(O)c1ccccc1 (stereo not given)	-1.72% [at 42.5 µM]	–
ClCCOCCOCCCl	2%	–
CC(CC=O)c1ccccc1 (stereo not given)	–	61.1 µM (active)
O=C(O)CC(=O)C(=O)O	–	48.7 µM (active)

Compound	activation	Potency
CCO[C@H](Cc1ccc(OCCc2ccc(OS(C)(=O)=O)cc2)cc1)C(=O)O	-3.47% [at 42.5 µM]	–
CC1(c2ccccc2)OC(C(=O)O)=CC1=O (stereo not given)	-16% [at 42.5 µM]	–
NCCCN1CCOCC1	15.3%	–
C[C@@H]1C[C@H]2[C@@H]3CCC4=CC(=O)C=C[C@]4(C)[C@@]3(F)[C@@H](O)C[C@]2(C)[C@@]1(O)C(=O)COC(=O)c1ccncc1	–	1.33 µM (active)
CCOC(=O)C(F)(F)F	13.9%	–
CCC(C)c1cc(C(C)(C)C)c(O)c(C(C)(C)C)c1 (stereo not given)	–	47.6 µM (active)
S=C([S-])NCCNC(=S)[S-].[Mn+2]	–	30.6 µM (active)
O=C(O)c1ccc(S(=O)(=O)O)cc1C(=O)O	7.14%	–
CN(C)C(=O)NC1(c2ccccc2)CCN(CC[C@@]2(c3ccc(F)c(F)c3)CN(C(=O)c3ccccc3)CCO2)CC1	–	8.02 µM (active)
Cc1ccc(C(C)OC(=O)C2(C)CCC(C(=O)O)C2(C)C)cc1 (stereo not given)	9.7% [at 42.5 µM]	–
CC(=O)c1ccc2c(c1)N(CCCN(C)C)c1ccccc1S2	18.3% [at 42.5 µM]	–
CCCCC(CC)CN1C(=O)C2C3C=CC(C3)C2C1=O (stereo not given)	–	27.3 µM (active)
O=C(Nc1ccccc1)c1ccccc1O	–	6.86 µM (active)
Cc1oc(-c2ccccc2)nc1CCOc1cccc2c1ccn2CCC(=O)O	11.6%	–
CCC(C)(C)CC	-1.87%	–
CCCCOC(=O)CCCCCCCC(=O)OCCCC	-6.92%	–
CCN(CC)c1ccc(C(=C2C=CC(=[N+](CC)CC)C=C2)c2cc(S(=O)(=O)O)ccc2S(=O)(=O)[O-])cc1	-29.5% [at 42.5 µM]	–
CC(C)Cc1ccc(C(C)C(=O)OCc2ccccn2)cc1 (stereo not given)	11.2% [at 42.5 µM]	–
Nc1ccc(N)c2c1C(=O)c1ccccc1C2=O	-30.8%	–
COc1cccc(N(C)C(=S)Oc2ccc3c(c2)CCCC3)n1	–	8.41 µM (active)
